Only some compounds are listed: those with a hit (about 6.1% of all), similar ones and a draw of the others.
D1 ag – activates the human D1 dopamine receptor; HEK293 T-REx D1 cells, calcium flux, agonist mode; P21728; actives 1% (n = 360,000); activation, % at 2 µM; in the data active = activation above about 30%
Target sequence (P21728 whole entry, looked up): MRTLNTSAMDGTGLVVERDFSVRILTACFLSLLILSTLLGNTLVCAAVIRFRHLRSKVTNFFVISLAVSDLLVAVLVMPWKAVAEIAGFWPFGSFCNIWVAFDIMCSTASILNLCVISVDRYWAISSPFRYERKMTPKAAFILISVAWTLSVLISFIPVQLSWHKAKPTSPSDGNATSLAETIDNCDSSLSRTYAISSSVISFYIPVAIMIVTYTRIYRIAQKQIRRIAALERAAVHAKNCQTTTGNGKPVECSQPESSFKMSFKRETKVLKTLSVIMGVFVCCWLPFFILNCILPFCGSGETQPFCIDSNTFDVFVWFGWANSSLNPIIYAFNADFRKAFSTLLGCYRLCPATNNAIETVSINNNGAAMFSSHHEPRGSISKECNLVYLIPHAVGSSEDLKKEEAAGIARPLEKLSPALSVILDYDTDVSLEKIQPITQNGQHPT
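Inducible HEK293 T-REx D1 cells, force-coupled to calcium signalling, were plated at 4000 cells/well with tetracycline and held overnight at 30 C. After no-wash calcium dye loading, compound-evoked calcium rise over 180 s flagged agonists.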
ERG Ets-DNA blk – blocks human ERG Ets domain binding to DNA. actives 0.028% (n = 370,000). P11308. AID 624246. Potency, µM (top dose mostly 76.9 µM), hits mostly inhibitors. fluorescence polarization, His-ERG Ets domain / labelled DNA; active = well fitted inhibition curve with a large enough effect in the polarisation, with a control signal flat; inconclusive = small, poorly fitted or top-dose-only effect, or effect the other way, or a change in a side signal; inactive = no such curve, though single readings can be large or run the other way; the % refers to the polarisation;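 note: polarization taken with two DNA probes labelled with fluorescein and Texas red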
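His-tagged ERG Ets domain (1 uM in the protein solution; 300mM KCl, 50mM Tris-HCl, 1mM EDTA, 1mM DTT, pH 7.5) received compound, then a probe mix of 5 nM fluorescein-DNA and 100nM Texas-615-DNA. Fluorescence polarization was read for both dyes.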
D1 PAM – human D1 dopamine receptor positive modulation; P21728; AID 504651; potentiation, % at 10 µM; actives 0.036% (n = 360,000); HEK293 TREx D1 cells, calcium flux, dopamine EC20 potentiation; in the data active = potentiation above about 30%
D3 ag – activates the human D3 dopamine receptor; P35462; D3R DiscoveRx beta-arrestin cells, luminescence, 90 min; max activation, %; actives 0.58% (n = 410,000); AID 652048; in the data active = max activation above about 30%
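Cells at 1500/well, incubated overnight, then treated with pinned compounds (dopamine as control) for 90 min at 37 degrees C. DiscoveRx reagent added for 30 - 60 minutes at room temperature; luminescence read.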
DRD3 antagonist – blocks the human D3 dopamine receptor; P35462; D3R cells, DiscoveRx beta-arrestin luminescence, antagonist mode; hits give low values; max response, negative = inhibition, %; actives 2.5% (n = 360,000); AID 652054; in the data active = max response below about -50%; inconclusive = no clear call, values can overlap the other calls
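Cells expressing the human receptor were seeded at 1500 cells/well, incubated overnight at 37 degrees C in 5% CO2, then exposed to library compounds with dopamine controls for 90 minutes at 37 degrees C before luminescent detection.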
D1 antag – human D1 dopamine receptor antagonism. P21728. HEK293 TREx D1 cells, calcium flux, dopamine EC80; hits give low values. activity change, negative = inhibition, % at 10 µM. actives 3.2% (n = 360,000). AID 504652; in the data active = activity change below about -30%
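Compound effects on dopamine-evoked calcium signalling were measured in tetracycline-induced HEK293 Trex D1 cells. Dopamine at EC80 followed a 180 s compound pre-read, and fluorescence was tracked kinetically for 180 s more.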
Each line names hits and unclear results; the compound was inactive in the other large screens.

C#CCOCCOCCOCCNc1nc(N2CCN(C(=O)CCCCCCCCCCNC(=O)Cn3cc(CCCCCN)nn3)CC2)nc(N2CCN(C(=O)CCCCCCCCCCNC(=O)[C@@H]([C@H](C)O)n3cc(C)nn3)CC2)n1	none
CCOc1ccc(S(=O)(=O)Nc2cc(C)ccn2)c2ccccc12	D3 ag 32
O=C(NC1CCCC1)C1CCCN(S(=O)(=O)c2cnc[nH]2)C1 (stereo not drawn)	none (no result: D1 PAM)
CCCc1ccc(C(C)NC(=S)NC2CCCCC2)cc1 (stereo not drawn)	D1 ag 36.5
Cc1ccc(Cl)cc1N1CCN(C(=O)c2cc3c(=O)[nH]c4ccccc4c3n2C)CC1	D3 ag 71
Cc1cc(N2CCN(S(=O)(=O)c3ccc4c(c3)OCCO4)CC2)n2ncnc2n1	D1 antag -46.3
Cc1ccc(Cc2c(-c3ccccc3)nc3c(C)cc(Br)cn23)cc1	none (no result: D1 ag, ERG Ets-DNA blk, D1 PAM, D1 antag)
O=C(Nc1nccs1)c1nc[nH]c1C(=O)N1CCN(c2ccccc2)CC1	D3 ag 31.0 (no result: D1 ag, D1 PAM, D1 antag)
COc1ccc(C(C(=O)NC2CCCCC2)N(C(=O)c2sc(C)nc2C)c2ccc(C(C)=O)cc2)cc1 (stereo not drawn)	none (no result: D1 ag, ERG Ets-DNA blk, D1 PAM, D1 antag)
CCc1nc(SCC(=O)N2CCCCCC2)c2c(=O)n(C)c(=O)n(C)c2n1	D1 antag -34
CN(C)/C=C/c1oc2ccc(O)cc2c1[N+](=O)[O-]	DRD3 antagonist -52.1
NC1=NN=C(N2N=C(c3ccc(Br)cc3)CC2(O)C(F)(F)F)n2ncnc2C1 (stereo not drawn)	D1 antag -44.7
COc1ccccc1C(=O)NNC(=O)c1ccc(O)cc1	none (no result: D1 ag, ERG Ets-DNA blk, D1 PAM, D1 antag)
O=S(=O)(c1ccc(Cl)cc1)N1CCN(C2CCN(Cc3ccccc3)CC2)CC1	DRD3 antagonist -63
O=C(COC(=O)c1cc(=O)[nH]c2ccccc12)Nc1nccs1	none
CCc1sc(-c2c(C#N)c(N)nc3c2CCCCCC3)cc1[N+](=O)[O-]	D1 ag 73
Oc1ccccc1C1=Nc2ncnn2C(c2ccc(F)cc2)C1 (stereo not drawn)	D1 antag -41.9
COc1ccccc1CNC(=O)CSc1n[nH]c(N)n1	none
Cc1ccccc1CSc1nc2cc(C(=O)NC3CCCC3)ccc2c(=O)n1Cc1ccccc1	none (no result: DRD3 antagonist)
CCOc1ccc(Br)cc1C(=S)N1CCCC1	none
COc1nc2ccccc2nc1N1CCN(Cc2ccc3c(c2)OCO3)CC1	DRD3 antagonist -114
CC(C)C[C@@H](CNCC(=O)[C@H](Cc1ccccc1)NC(=O)c1[nH]cnc1C(=O)N[C@@H](C)CN)NC(=O)c1nc[nH]c1C(=O)N[C@@H](CC(=O)O)C(=O)O	none (no result: D1 ag, D1 PAM, D1 antag)
COC(=O)c1ccc(C23CC4(C2)[C@H](CN(Cc2ccc(-c5ccccc5)cc2)[C@@H]4c2ccccc2)C3c2ccccc2)cc1 (stereo partly drawn)	none
O=C(CCC(=O)N1CCOc2ccccc21)NCCCN1CCN(Cc2ccccc2)CC1	DRD3 antagonist inconclusive, D1 antag -38.5
COc1ccc(CNC(=O)CCn2c(=O)c3cccn3c3ccc(F)cc32)cc1OC	D1 antag -43.0 (no result: DRD3 antagonist)
COc1ccc(C2N(C(=O)C(F)(F)F)C(C)CN2S(=O)(=O)c2ccc(C)cc2)cc1 (stereo not drawn)	none
Cc1nnc(SCC(=O)Nc2ccccc2NC(=O)CSc2nnc(C)s2)s1	D1 antag -33
O/N=C/c1cn(-c2ccccc2)nc1-c1ccccc1	D3 ag 45
CC(C)NCCOCCSc1ccc(Cl)cc1	DRD3 antagonist -84
COc1cc(C(=O)N(Cc2cccnc2)c2nc3cc(C)c(C)cc3s2)cc(OC)c1OC	none (no result: DRD3 antagonist, D1 antag)
C=CCSc1nnc(-c2cc(Br)ccc2N)c(=O)[nH]1	none
O=C(OCC(=O)N1CCOCC1)c1ccccc1Br	none
COc1ccccc1NC(=S)NNC(=O)c1nn(C)c(C)c1Cl	DRD3 antagonist -69, D1 antag -49
CCN(CC)c1ccc(/C=C(/C#N)C(=O)NCc2ccccc2)o1	D1 ag 152
Cc1ccc(SCc2c(C(=O)N/N=C/c3ccccc3)nnn2-c2nonc2N)cc1	none
O=C(Nc1ccc(Cl)cc1)c1cccc(N2C(=O)C3C4CCC(C4)C3C2=O)c1 (stereo not drawn)	none
O=C(OCC1CCNCC1)c1ccc(F)cc1	DRD3 antagonist -54.7 (no result: D1 ag, D1 PAM, D1 antag)
CCN1C(=O)[C@H]2[C@@H](c3ccc(OC)cc3)N[C@]3(CCCN(Cc4ccco4)C3=O)[C@H]2C1=O	none (no result: D1 ag, ERG Ets-DNA blk, D1 PAM, D1 antag)
O=C(CC1CCCCC1)OCn1nnc2ccccc2c1=O	none
O=C(NCC(c1ccco1)N1CCCC1)c1ccc(Cl)cc1 (stereo not drawn)	DRD3 antagonist -67
O=C(O)c1cc(-n2nnnc2SCc2ccc([N+](=O)[O-])cc2)ccc1Cl	DRD3 antagonist -54

Assay outcomes deposited in PubChem BioAssay by National Center for Advancing Translational Sciences (NCATS).
